The text below walks through data of PubChem BioAssay.

A number with no mark means an inactive call. For some assays here: Measured potencies and affinities stand elsewhere. This is one part of the list. Calls of active or inactive are those of the source.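 How the source made its calls, unless noted: active means primary screen hit whose fluorescence ratio, in both repeats, exceeds the weak agonist control mean by 3 SD; inactive means the rest.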

The nature of assay [1]: nonspecific thallium flux increase in parental CHO-K1, confirmation, counter-screen for KCNQ2 potentiator project, cell-based, FluxOR thallium flux, duplicate (AID 2282;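 active means signal rise of at least 3 SD above the untreated control mean, in both duplicate wells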;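 further: counter screen of KCNQ2 potentiator hits so any rise reflects channel-independent effects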). Particulars: parental CHO-K1 cells, FluxOR thallium flux fluorescence; at 10 µM; hits give high values; zero = vehicle mean+3SD, 100% = vehicle-minus-blank window.
The target of assay [2] is Potassium voltage-gated channel subfamily KQT member 1 (Homo sapiens) (UniProt P51787). Put plainly: human KCNQ1 channel potentiation off-target, confirmation, selectivity assay for KCNQ2 potentiator project, cell-based, CHO, FluxOR thallium flux (AID 2283;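 active means fluorescence ratio rise of at least 3 SD of vehicle wells above their mean, in both replicate wells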;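 further: 0% = vehicle mean plus 3 SD and 100% = vehicle minus unstimulated blank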). To be noted: CHO KCNQ1 stable, FluxOR thallium flux fluorescence; at 10 µM; hits give high values; beyond 3SD, as % of vehicle-control signal.

Assay [3] has as its target Potassium voltage-gated channel subfamily KQT member 2 (Rattus norvegicus) (UniProt O88943). The experiment in a line: rat KCNQ2 channel potentiators, confirmation, cell-based, CHO, FluxOR thallium flux, duplicate (AID 2287;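 active means fluorescence ratio rising 3 SD or more over the vehicle control mean in both replicates, plus primary screen hit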;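 further: peak minus minimum thallium fluorescence divided by baseline after K/Tl stimulus; 0% = vehicle mean plus 3 SD and 100% = vehicle minus unstimulated blank difference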). Particulars: CHO-KCNQ2 cells, FluxOR thallium flux fluorescence; at 10 µM; hits give high values.
The target is the same in assay [4]. The experiment in a line: potentiators of retigabine-insensitive KCNQ2 W236L, mechanism study for KCNQ2 potentiator project, cell-based, rat KCNQ2 W236L, CHO, automated patch clamp (AID 2558;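 active means current increase at least 3 SD of the untreated controls above them in both duplicate recordings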). To be noted: at 25 µM; outcome: automated patch clamp current. In general terms: The patch-clamp technique gives a direct electrical read-out from membranes.
Assay [5] is described as follows: thallium flux activation in parental CHO cells, counter-screen for KCNQ1 potentiator project (AID 493006;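 active means duplicate-averaged activation above buffer control mean plus 5 SD of those controls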;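 further: fluorescence ratio of max minus min over baseline after K+ and Tl+ depolarization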). Particulars: parental CHO-K1 cells, FluxOR thallium flux, at 10 µM; hits give high values. On the technique in general: A counterscreen serves to expose hits that act by an unwanted route or on another target.
For assay [6], the target named is Potassium voltage-gated channel subfamily KQT member 1 (Homo sapiens) (UniProt P51787). The experiment in a line: KCNQ1 potassium channel potentiators, confirmation, FluxOR thallium flux, CHO cells, duplicates (AID 493007;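 active means potentiation averaged over duplicate wells exceeding buffer-only control mean by more than 3 SD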;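 further: 0% = buffer-only wells and 100% = R-L3 activator control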). Particulars: KCNQ1 cell line, FluxOR thallium flux fluorescence, at 10 µM; hits give high values, % of reference activator effect, buffer zero.

Assay [7] concerns the target Potassium voltage-gated channel subfamily KQT member 2 (Rattus norvegicus) (UniProt O88943). The experiment in a line: rat KCNQ2 channel potentiation, selectivity assay for KCNQ1 potentiator project, KCNQ2-CHO-K1 cells (AID 493009;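 active means mean duplicate potentiation above the buffer control mean plus 5 SD of buffer wells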;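 further: assay conditions were tuned for KCNQ1 rather than KCNQ2 modulators; signal is max minus min fluorescence divided by baseline after thallium stimulus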). Particulars: FluxOR thallium flux fluorescence, at 10 µM; hits give high values, scaled: buffer 0, activator control 100.
Assay [8] addresses Potassium voltage-gated channel subfamily KQT member 1 (Homo sapiens) (UniProt P51787). The experiment in a line: KCNQ1 channel current potentiators, confirmation, orthogonal assay for KCNQ1 potentiator project, IonWorks patch clamp, KCNQ1-CHO cells (AID 493184;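 active means current rise at least 3 SD above the untreated control mean in each of two repeat wells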). Particulars: automated patch clamp current, at 10 µM; hits give high values.
The test system of assay [9] is TRPC4 beta (transient receptor potential cation channel C4), mouse. The experiment in a line: activators of mouse TRPC4 channel, confirmation, cell-based, Fluo4 calcium, HEK293 TRPC4beta/mu-opioid, duplicates, 10 µM (AID 2426;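 active means fluorescence ratio normalized to control raised more than 50% in primary screen plus both repeat runs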). Particulars: Fluo4 calcium fluorescence, at 10 µM; hits give high values.
The subject of assay [10] is transient receptor potential cation channel C4 beta (TRPC4), mouse. The experiment in a line: activators of mouse TRPC4 channel, confirmation, cell-based, second round, Fluo4, HEK293 TRPC4beta/mu-opioid, 1 µM (AID 2461;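 active means primary screen active and over 50% activation in each of two duplicate runs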). Particulars: Fluo4 calcium fluorescence, at 1 µM; hits give high values.
The test system of assay [11] is TRPC4 (transient receptor potential cation channel C4 beta), mouse. Put plainly: positive allosteric modulators of mouse TRPC4, confirmation, cell-based, second round, Fluo-4, HEK293 TRPC4beta/mu-opioid, 1 µM (AID 2554). To be noted: DAMGO EC20, Fluo-4 calcium flux, at 1 µM; hits give high values. For orientation: Calcium flux is commonly read through the fluorescence of an indicator in the cells.

Assay [12] concerns TRPC4 beta (transient receptor potential cation channel C4), mouse. Put plainly: positive allosteric modulators of mouse TRPC4, confirmation, cell-based, Fluo-4, HEK293 TRPC4beta/mu-opioid (AID 2555;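 active means primary screen hit whose calcium fluorescence ratio, in both repeats, exceeds the weak agonist control mean by 3 SD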). Particulars: DAMGO EC20, Fluo-4 calcium flux, at 10 µM; hits give high values.
Assay [13] has as its target Short transient receptor potential channel 4 (Mus musculus) (UniProt Q9QUQ5). Put plainly: inhibitors of mouse TRPC4 channel, confirmation, cell-based, Fluo4, HEK293 TRPC4beta/mu-opioid (AID 2636;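 active means calcium signal cut by more than 3 SD below the full-agonist control yet still positive, in both repeats and the earlier primary screen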). To be noted: DAMGO, Fluo4 calcium flux, at 10 µM; hits give high values.
The target is the same in assay [14]. Put plainly: inhibitors of mouse TRPC4 channel, confirmation, cell-based, second round, Fluo4, HEK293 TRPC4beta/mu-opioid, 1 µM (AID 2637;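 active means calcium signal ratio cut to more than 3 SD under the fully stimulated control mean yet still positive, in both repeats and the primary screen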). To be noted: Fluo4 calcium flux, DAMGO, at 1 µM; hits give high values.
Assay [15] shares this target. The experiment in a line: mouse TRPC4 channel activators, dose response, cell-based, HEK293 TRPC4/mu-opioid, Fluo-4 calcium (AID 434937;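 active means primary screen activator hit with a dose response curve and TRPC4 channel activation at any tested dose; inactive means no activation, no dose response, or not a primary hit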).
Assay [16] has the same target. The experiment in a line: TRPC4 positive allosteric modulators, dose response, cell-based, HEK293 TRPC4/mu-opioid, Fluo-4 calcium, EC20 DAMGO (AID 434941;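 active means earlier screen potentiator hit that boosts the TRPC4 ion channel at some dose, with a dose response; inactive means no potentiation, no dose response, or not a prior hit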;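 further: calcium entry triggered by an EC20 dose of DAMGO at the co-expressed mu-opioid receptor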).
The target is the same in assay [17]. The experiment in a line: mouse TRPC4 channel inhibitors, dose response, cell-based, HEK293 TRPC4/mu-opioid, Fluo-4 calcium (AID 434942;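 active means primary screen inhibitor hit that blocks the TRPC4 channel at some tested dose, yielding a dose curve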).
In assay [18] the target is Short transient receptor potential channel 6 (Mus musculus) (UniProt Q61143). The experiment in a line: inhibition of mouse TRPC6 channel, confirmation, selectivity assay for TRPC4 inhibitor project, cell-based, HEK293, membrane potential dye, duplicate (AID 434948;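 active means active in primary screen and both duplicates, each dropping signal beyond three positive-control SD with fluorescence still positive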). Particulars: HEK293 TRPC6, membrane potential dye fluorescence, at 10 µM, stimulated with maximal-effect acetylcholine; hits give high values.

For assay [19] the target is unchanged. The experiment in a line: activation of mouse TRPC6 channel, confirmation, selectivity assay for TRPC4 activator project, cell-based, HEK293, membrane potential dye, duplicate (AID 434950;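 active means membrane potential signal rise above negative control mean plus 3 SD in both duplicates, also active in the earlier TRPC4 screen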). To be noted: HEK293 TRPC6, membrane potential fluorescence, at 10 µM; hits give high values.
Assay [20] has the same target. The experiment in a line: TRPC6 potentiation by TRPC4 potentiator hits, confirmation, selectivity assay for TRPC4 potentiator project, HEK293 cells, membrane potential dye, duplicate (AID 434952;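 active means compound raising the membrane signal above positive-control mean plus 3 SD in both repeats, and a primary screen hit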). Particulars: HEK293 TRPC6, membrane potential dye fluorescence, at 10 µM, maximal acetylcholine added after compound; hits give high values.
Assay [21] addresses Short transient receptor potential channel 4 (Mus musculus) (UniProt Q9QUQ5). Put plainly: calcium flux activators in TRPC4/5HT1a cells, counter-screen for TRPC4 activator project, cell-based, second counter screen, HEK293 TRPC4/5HT1a, Fluo-4 (AID 434977;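 active means calcium signal rise above buffer-control mean plus 5 SD in both duplicates, and also a hit in the primary screen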). Particulars: Fluo-4 calcium flux, at 10 µM; hits give high values.
Assay [22] can be described thus: calcium flux inhibitors in TRPC4/5HT1a cells, confirmation, counter-screen for TRPC4 inhibitor project, cell-based, second counter screen, HEK293 TRPC4/5HT1a, Fluo-4 (AID 434978;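 active means primary screen active whose calcium signal fell more than 3 SD beyond the full-serotonin control mean in both duplicate plates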;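 further: serotonin given first at submaximal then at maximal dose after compound preincubation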). Particulars: Fluo-4 calcium flux, at 10 µM, serotonin added to trigger calcium flux; hits give high values.
Assay [23] relates to TRPC4 (mouse), co-expressed with 5HT1a in HEK293. Put plainly: calcium flux potentiators in TRPC4/5HT1a cells, confirmation, counter-screen for TRPC4 potentiator project, cell-based, second counter screen, HEK293 TRPC4/5HT1a, Fluo-4 (AID 434979;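 active means signal rise over 3 SD above mean of control wells given weak agonist, in both repeats and first screen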). To be noted: Fluo-4 calcium flux, at 10 µM, serotonin added at its EC20 dose; hits give high values.
The nature of assay [24]: calcium flux activation in mu-opioid HEK293 cells, confirmation, counter-screen for TRPC4 activator project, cell-based, HEK293 mu-opioid receptor line (AID 449723;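 active means hit in primary screen, with calcium signal over 5 SD above buffer well mean in both duplicates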;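 further: counter screen cells carry the mu-opioid receptor alone and lack TRPC4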). Particulars: Fluo-4 calcium fluorescence, at 10 µM; hits give high values.
Assay [25] can be described thus: calcium flux enhancement in mu-opioid HEK293 cells, confirmation, counter-screen for TRPC4 allosteric potentiator project, cell-based, HEK293 mu-opioid receptor line (AID 449724;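 active means calcium signal rise more than 3 SD above the low-dose agonist control mean, in both duplicate plates and the primary screen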;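 further: HEK293 cells carrying mu-opioid receptor only with no TRPC4 channel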). To be noted: Fluo-4 calcium flux, at 10 µM, compound added before EC20 DAMGO stimulus; hits give high values.

Chain of Potassium voltage-gated channel subfamily KQT member 1 (Homo sapiens) (P51787 whole entry, looked up): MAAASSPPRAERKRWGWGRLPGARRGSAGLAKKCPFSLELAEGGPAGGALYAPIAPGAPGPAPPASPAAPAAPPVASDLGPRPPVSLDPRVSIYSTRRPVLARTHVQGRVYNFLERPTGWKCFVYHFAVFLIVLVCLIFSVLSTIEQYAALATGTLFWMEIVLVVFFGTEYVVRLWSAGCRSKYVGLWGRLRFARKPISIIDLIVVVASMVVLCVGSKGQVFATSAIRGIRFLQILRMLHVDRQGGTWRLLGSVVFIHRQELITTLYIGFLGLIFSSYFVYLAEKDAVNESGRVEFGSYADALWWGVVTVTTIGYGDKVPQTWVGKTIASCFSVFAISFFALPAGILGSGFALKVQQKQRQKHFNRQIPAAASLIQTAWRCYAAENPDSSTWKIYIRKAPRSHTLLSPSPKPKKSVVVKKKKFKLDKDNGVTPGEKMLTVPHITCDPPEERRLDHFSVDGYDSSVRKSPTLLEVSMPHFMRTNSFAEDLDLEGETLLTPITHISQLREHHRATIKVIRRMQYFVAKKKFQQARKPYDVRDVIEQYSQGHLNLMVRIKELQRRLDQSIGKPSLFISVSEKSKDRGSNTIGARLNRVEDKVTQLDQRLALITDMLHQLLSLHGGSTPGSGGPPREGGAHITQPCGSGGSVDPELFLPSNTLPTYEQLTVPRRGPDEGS
Chain of Short transient receptor potential channel 6 (Mus musculus) (Q61143 whole entry, looked up): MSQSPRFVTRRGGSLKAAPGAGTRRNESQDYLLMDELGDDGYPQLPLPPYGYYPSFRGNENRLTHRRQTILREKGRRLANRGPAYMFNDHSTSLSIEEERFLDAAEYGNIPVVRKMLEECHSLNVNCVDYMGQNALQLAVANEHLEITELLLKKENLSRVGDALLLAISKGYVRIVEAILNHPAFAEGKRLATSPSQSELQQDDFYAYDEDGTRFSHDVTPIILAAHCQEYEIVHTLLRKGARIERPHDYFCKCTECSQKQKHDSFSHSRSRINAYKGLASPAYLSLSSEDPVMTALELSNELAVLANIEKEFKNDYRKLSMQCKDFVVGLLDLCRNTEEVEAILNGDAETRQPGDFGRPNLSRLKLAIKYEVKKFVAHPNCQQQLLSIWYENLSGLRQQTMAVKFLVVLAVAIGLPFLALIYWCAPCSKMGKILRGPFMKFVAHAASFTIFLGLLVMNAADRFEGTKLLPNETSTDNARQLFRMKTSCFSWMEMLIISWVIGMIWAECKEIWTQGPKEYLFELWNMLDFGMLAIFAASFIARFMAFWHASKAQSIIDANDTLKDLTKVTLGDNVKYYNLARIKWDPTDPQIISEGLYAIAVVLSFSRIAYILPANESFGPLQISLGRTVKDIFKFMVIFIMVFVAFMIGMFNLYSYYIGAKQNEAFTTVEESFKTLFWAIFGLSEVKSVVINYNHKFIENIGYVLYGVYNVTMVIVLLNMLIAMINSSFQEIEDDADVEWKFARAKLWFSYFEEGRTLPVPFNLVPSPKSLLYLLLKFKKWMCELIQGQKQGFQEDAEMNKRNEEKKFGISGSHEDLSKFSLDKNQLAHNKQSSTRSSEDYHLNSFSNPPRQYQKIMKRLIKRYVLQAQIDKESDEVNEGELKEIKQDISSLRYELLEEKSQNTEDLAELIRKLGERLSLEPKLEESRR
Chain of Short transient receptor potential channel 4 (Mus musculus) (Q9QUQ5 whole entry, looked up): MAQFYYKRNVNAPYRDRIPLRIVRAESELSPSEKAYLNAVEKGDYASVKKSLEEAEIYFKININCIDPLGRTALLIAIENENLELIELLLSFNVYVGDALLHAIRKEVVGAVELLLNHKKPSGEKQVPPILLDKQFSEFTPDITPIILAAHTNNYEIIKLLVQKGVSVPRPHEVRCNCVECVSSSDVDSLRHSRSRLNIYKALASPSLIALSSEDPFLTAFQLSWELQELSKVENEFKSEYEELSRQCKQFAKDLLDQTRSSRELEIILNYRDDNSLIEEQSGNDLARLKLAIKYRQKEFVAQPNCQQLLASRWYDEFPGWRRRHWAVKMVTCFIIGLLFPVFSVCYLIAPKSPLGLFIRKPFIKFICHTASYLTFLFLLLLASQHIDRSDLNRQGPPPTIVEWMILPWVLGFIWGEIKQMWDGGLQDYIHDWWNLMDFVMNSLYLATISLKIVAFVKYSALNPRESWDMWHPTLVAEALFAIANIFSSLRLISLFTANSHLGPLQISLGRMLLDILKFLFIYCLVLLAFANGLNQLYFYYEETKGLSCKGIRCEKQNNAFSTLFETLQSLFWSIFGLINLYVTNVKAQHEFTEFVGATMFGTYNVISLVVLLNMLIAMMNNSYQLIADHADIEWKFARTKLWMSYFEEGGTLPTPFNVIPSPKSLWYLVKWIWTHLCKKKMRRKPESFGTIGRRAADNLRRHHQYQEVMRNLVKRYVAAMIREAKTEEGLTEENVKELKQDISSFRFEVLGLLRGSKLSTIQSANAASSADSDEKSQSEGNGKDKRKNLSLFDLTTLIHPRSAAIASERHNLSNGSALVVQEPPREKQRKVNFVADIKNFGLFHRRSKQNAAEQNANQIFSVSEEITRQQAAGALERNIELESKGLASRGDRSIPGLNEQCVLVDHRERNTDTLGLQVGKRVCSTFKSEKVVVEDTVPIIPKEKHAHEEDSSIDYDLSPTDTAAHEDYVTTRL

Take `Fc1cc(F)c2nc(Nc3nc4c(F)cccc4s3)sc2c1`: the activity increase over 3SD of controls in assay [1] is -5.6%. The activation over 3SD threshold in assay [2] is -15.7%. The potentiation, less the hit threshold in [3] was 20.5% (active). The result in assay [4] and in assay [8] was inactive. In assay [5], the activation was 330% (active). Further, the potentiation is 196% (active) in assay [6] and 422% (active) in assay [7].

`CCOc1nc(C)cc(C)c1S(=O)(=O)c1cccc(C)c1`: the result in assay [9], in [10], in assay [11], in [12], in assay [13] and in assay [14] was inactive. For the same molecule, the result in [15], in assay [16], in assay [17], in assay [18], in assay [19] and in [20] was inactive. In addition, the result in [21], in [22], in assay [23], in [24] and in assay [25] was inactive.

Take `CCCSc1nc(C)cc(C)c1S(=O)(=O)c1ccccc1C`: the result in assay [9], in [10], in assay [11], in assay [12], in [13] and in [14] was inactive. Also, the result in assay [15], in assay [16], in assay [17], in assay [18], in assay [19] and in [20] was inactive. Further, the result in assay [21], in assay [22], in assay [23], in [24] and in [25] was inactive.

As for `c1ccc(C(c2nnnn2C2CCCC2)N2CCN(c3ccccc3)CC2)cc1` (centres undefined), the outcome in assay [9], in [10], in assay [11], in [12], in assay [13] and in assay [14] was inactive. Also, the result in assay [15], in assay [16], in assay [17], in [18], in [19] and in assay [20] was inactive. In addition, the result in [21], in assay [22], in assay [23], in assay [24] and in assay [25] was inactive.
